Of roughly 7,900 targets only a part is listed; those with a hit were picked by preference. About 0.6% of all pairs of compound and target were hits. Unmarked numbers belong to inactive results.

UniProt Q9NUM4, sequence (Q9NUM4 whole entry, looked up): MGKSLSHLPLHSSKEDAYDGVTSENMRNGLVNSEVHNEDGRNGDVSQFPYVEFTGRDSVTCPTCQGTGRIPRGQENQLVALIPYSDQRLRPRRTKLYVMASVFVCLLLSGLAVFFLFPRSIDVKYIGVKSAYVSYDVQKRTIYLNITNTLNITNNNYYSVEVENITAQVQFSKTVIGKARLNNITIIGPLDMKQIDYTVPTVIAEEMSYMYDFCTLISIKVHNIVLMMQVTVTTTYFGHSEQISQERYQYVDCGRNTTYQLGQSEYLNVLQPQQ
UniProt A3KMH1, sequence (A3KMH1 whole entry, looked up): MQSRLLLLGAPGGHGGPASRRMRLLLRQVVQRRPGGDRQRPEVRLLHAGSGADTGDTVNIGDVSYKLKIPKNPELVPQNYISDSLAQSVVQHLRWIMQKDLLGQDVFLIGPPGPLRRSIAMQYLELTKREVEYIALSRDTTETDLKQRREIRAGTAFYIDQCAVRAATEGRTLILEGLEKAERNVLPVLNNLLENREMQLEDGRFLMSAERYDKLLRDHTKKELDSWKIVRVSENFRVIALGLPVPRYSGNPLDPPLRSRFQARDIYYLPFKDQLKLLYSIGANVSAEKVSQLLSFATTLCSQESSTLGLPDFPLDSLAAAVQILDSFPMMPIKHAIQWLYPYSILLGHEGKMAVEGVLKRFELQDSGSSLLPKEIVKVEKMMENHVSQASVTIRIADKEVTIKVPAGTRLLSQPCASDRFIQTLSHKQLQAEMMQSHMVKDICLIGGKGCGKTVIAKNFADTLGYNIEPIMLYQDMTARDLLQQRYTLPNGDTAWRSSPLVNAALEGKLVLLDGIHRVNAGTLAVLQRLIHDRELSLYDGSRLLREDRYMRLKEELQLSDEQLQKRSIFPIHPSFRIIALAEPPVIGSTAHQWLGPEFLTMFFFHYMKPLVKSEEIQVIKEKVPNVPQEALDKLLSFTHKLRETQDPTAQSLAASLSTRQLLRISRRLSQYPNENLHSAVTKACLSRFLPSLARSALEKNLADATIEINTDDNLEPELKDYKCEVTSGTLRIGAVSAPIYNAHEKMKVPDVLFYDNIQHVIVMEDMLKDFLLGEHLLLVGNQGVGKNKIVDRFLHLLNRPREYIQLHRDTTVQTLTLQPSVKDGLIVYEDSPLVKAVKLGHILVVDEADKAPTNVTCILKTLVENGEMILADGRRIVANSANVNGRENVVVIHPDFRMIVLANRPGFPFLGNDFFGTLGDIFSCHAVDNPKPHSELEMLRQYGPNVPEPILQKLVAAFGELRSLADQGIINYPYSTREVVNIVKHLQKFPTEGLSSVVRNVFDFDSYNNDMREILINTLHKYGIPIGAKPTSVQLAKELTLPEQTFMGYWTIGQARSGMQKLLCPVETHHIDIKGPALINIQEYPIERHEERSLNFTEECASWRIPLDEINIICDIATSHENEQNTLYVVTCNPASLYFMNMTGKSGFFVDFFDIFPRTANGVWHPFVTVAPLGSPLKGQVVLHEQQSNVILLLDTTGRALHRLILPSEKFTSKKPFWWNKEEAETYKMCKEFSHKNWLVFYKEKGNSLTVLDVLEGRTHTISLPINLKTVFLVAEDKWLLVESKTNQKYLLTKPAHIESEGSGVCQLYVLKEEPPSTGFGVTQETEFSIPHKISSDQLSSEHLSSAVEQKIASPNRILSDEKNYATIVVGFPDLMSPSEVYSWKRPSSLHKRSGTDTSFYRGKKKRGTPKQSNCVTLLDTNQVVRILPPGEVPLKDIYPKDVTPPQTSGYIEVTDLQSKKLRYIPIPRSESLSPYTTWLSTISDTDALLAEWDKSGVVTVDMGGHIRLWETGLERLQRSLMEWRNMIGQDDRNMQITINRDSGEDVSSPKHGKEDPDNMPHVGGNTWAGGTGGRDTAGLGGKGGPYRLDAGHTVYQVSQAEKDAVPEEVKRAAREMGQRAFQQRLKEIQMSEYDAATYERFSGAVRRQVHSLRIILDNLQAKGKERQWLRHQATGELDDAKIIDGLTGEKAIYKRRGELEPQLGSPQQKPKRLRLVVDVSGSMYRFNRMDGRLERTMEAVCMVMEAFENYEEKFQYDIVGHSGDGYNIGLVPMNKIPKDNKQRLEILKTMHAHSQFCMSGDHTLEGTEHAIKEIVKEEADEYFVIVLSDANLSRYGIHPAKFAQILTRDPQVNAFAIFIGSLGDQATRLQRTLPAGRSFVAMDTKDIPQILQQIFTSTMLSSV
UniProt Q8N4H5, sequence (Q8N4H5 whole entry, looked up): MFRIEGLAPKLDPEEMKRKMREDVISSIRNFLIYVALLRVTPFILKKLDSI
UniProt Q9UPU5, sequence (Q9UPU5 whole entry, looked up): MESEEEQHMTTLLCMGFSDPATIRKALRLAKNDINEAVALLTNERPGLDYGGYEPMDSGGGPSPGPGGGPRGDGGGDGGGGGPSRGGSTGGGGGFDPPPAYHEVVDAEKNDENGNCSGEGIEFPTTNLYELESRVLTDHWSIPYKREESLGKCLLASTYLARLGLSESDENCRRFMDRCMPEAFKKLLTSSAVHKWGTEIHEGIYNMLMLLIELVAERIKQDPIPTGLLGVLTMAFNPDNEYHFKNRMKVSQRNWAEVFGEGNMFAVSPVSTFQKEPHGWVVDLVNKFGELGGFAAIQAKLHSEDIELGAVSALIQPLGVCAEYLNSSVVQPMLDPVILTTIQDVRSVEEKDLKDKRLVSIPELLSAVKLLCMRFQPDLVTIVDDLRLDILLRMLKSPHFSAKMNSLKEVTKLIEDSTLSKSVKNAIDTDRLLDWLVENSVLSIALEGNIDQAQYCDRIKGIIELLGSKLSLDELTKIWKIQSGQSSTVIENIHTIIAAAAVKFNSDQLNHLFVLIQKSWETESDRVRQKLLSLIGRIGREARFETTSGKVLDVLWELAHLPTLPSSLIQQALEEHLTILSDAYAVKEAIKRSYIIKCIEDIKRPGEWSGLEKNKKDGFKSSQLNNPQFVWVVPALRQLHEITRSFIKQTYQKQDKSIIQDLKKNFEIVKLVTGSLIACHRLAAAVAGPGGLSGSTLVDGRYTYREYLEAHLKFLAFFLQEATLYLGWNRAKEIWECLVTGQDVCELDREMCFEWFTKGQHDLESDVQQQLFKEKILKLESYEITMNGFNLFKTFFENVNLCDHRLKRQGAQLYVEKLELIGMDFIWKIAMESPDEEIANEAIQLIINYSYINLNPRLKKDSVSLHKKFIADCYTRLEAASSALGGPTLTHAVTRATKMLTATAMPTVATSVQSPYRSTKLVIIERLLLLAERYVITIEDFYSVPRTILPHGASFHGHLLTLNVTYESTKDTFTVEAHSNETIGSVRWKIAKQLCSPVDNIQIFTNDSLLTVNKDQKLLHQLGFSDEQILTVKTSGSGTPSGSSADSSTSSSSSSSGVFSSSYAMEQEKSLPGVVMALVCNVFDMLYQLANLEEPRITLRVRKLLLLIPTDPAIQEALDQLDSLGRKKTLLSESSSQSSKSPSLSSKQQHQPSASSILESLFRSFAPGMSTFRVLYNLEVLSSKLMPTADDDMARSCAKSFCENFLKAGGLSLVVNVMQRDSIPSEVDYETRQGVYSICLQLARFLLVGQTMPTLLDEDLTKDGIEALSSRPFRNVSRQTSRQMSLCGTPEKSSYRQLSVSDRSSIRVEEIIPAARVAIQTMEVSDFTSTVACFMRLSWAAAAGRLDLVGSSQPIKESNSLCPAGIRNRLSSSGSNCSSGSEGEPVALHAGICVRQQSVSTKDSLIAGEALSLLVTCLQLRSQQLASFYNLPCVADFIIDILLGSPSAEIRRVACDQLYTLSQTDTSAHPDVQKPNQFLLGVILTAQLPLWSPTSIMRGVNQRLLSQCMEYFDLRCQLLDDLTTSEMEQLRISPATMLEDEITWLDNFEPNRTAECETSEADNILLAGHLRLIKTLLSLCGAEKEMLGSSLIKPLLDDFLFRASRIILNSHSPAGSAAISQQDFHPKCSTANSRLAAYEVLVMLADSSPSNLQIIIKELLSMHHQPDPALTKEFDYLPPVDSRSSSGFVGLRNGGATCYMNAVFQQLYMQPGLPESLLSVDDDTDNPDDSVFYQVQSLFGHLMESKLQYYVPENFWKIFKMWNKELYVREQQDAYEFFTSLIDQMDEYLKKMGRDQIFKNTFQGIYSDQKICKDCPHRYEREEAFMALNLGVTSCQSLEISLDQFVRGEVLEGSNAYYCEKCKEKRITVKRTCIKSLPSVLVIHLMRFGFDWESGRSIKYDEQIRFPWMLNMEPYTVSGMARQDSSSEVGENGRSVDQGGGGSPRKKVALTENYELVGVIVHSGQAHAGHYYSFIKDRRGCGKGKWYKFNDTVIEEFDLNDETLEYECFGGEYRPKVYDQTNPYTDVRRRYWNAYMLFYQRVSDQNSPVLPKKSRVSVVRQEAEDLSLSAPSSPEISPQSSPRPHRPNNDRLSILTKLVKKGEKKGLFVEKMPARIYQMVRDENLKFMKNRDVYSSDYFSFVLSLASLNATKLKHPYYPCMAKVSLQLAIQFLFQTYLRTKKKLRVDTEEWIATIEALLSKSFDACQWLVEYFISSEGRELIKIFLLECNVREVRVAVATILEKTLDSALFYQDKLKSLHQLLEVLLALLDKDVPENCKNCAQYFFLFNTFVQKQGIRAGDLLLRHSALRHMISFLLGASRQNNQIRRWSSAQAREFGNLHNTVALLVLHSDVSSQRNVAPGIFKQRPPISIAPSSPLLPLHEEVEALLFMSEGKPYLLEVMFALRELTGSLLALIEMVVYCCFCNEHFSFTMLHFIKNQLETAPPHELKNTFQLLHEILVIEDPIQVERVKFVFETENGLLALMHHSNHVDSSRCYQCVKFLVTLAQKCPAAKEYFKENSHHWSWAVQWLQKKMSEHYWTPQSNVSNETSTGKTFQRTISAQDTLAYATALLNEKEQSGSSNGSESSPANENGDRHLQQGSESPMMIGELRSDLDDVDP

Compound in the assay: COc1cccc2cc(-c3nc([C@H]4CC[C@H](C(=O)O)CC4)n4ncnc(N)c34)[nH]c12
Nature of the assay: log2 fold change, soluble protein after heating vs DMSO (PISA); higher = thermal stabilisation; K562 cells, 10 uM, 30 min; active = over 0.2 and 3.5 SD of the protein, either way, in both replicates (recomputed). The method in brief: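 K562 cells at 2×10^6 cells/mL were given 10 μM compound for 30 min. Aliquots then went through 3 min of heating across 48°C-58°C, were pooled, and were extracted in PBS with 0.5% NP-40 at 4°C, and the supernatant after 21,000xg for 90 min was quantified by TMTpro 16plex LC-MS/MS with channel sums equalised. Thermal stability relative to control samples, from duplicates, is given as log2 fold change.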
On to TYW1 (UniProt Q9NV66), for which the log2 fold change was -0.006.

Take VPS33B (UniProt Q9H267): the log2 fold change was -0.147. Turning to TMEM164 (UniProt Q5U3C3), the log2 fold change was 0.198. Consider WASH2P (UniProt Q6VEQ5), for which the log2 fold change was -0.036. The same measure for TOMM5 isoform 2 (UniProt Q8N4H5): 0.044; for TRIP10 isoform 2 (UniProt Q15642): -0.09; for TMEM106B (UniProt Q9NUM4): 0.057. In the case of TMTC3 (UniProt Q6ZXV5) it was -0.041; in that of USP24 (UniProt Q9UPU5), 0.385 (active).

For the target VWA8 (UniProt A3KMH1), the log2 fold change is 0.077. For UBLCP1 (UniProt Q8WVY7), the log2 fold change was -0.034.

Take VARS2, A0A0G2JL52: the log2 fold change is 0.064.

For the target TRMT10A (UniProt Q8TBZ6), the log2 fold change was 0.028.

The values are drawn from the supplement of paper PMC10849652.
